# Source: PubChem BioAssay (NCI)
# This is part of a sample that, as a whole, favours compounds with a hit. Of some 79,000 tested, about 15% had one in any assay. Unmarked numbers belong to inactive results. Calls of active or inactive are those of the source. Cut-off read from the data, not from the text of the source: active = growth inhibition above about 70%; inactive = the rest.
# Columns and labels:
# [1] = NCI Yeast Anticancer Drug Screen. Data for the wt1 strain (AID 149);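 note: 0% = growth of vehicle-treated wt1 cultures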; details: S. cerevisiae wt1 strain (SPY 50644) growth inhibition, hits give high values
# How it was run: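 Readout: yeast growth inhibition, normalised to vehicle controls, in the wt1 strain exposed to test compounds.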
# [2] = NCI Yeast Anticancer Drug Screen. Data for the rad50EPP+ strain (AID 151);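 note: 0% = growth of vehicle-treated control cultures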; details: S. cerevisiae rad50 mutant strain, hits give high values
# How it was run: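 Compounds were applied to the rad50EPP+ yeast strain, which bears a defined DNA repair alteration, and growth inhibition was determined relative to vehicle-treated cultures.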
# [3] = NCI Yeast Anticancer Drug Screen. Data for the mgt1 strain (AID 153); details: S. cerevisiae mgt1 mutant growth inhibition, hits give high values
# How it was run: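 Strain: mgt1 yeast, one of a set carrying defined DNA damage repair or cell cycle control alterations. Compound-treated growth compared with vehicle.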
# [4] = NCI Yeast Anticancer Drug Screen. Data for the rad50 strain (AID 155);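 note: 0% = growth of vehicle-only cultures of the same strain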; details: S. cerevisiae rad50 strain growth inhibition, hits give high values
# How it was run: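 Compounds were tested on a yeast strain with an engineered DNA damage repair alteration; the reported value is growth inhibition normalised to vehicle treatment.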
# [5] = NCI Yeast Anticancer Drug Screen. Data for the mec2-1 strain (AID 157); details: S. cerevisiae mec2-1 strain, hits give high values
# How it was run: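 Strain: mec2-1 (DNA repair/cell cycle alteration). Compound exposure, then growth measured; inhibition expressed relative to vehicle.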
# [6] = NCI Yeast Anticancer Drug Screen. Data for the rad14 strain (AID 159);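 note: 0% = growth of vehicle-treated control cultures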; details: S. cerevisiae rad14 strain growth inhibition, hits give high values
# How it was run: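 Compound-treated yeast with a defined DNA-repair lesion; growth inhibition normalised to vehicle-treated cultures.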
# [7] = NCI Yeast Anticancer Drug Screen. Data for the sgs1 mgt1 strain (AID 161);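 note: 0% = growth of cultures given vehicle only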; details: S. cerevisiae sgs1 mgt1 strain, hits give high values
# How it was run: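 Test agents were incubated with a DNA-repair-mutant yeast strain. Growth was then read and compared against vehicle-treated controls.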
# [8] = NCI Yeast Anticancer Drug Screen. Data for the CLN2oe strain (AID 163);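 note: 0% = growth of vehicle-only control cultures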; details: S. cerevisiae CLN2oe strain, hits give high values
# How it was run: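 Growth of a genetically modified yeast strain is measured after compound exposure and compared with cultures given vehicle alone.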
# [9] = NCI Yeast Anticancer Drug Screen. Data for the cln2 rad14 strain (AID 165);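 note: 0% = growth equal to vehicle treated cultures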; details: S. cerevisiae cln2 rad14 strain, hits give high values
# How it was run: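 Compounds are applied to the cln2 rad14 yeast strain, and growth is then compared with that of vehicle-treated cultures to give inhibition.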
# [10] = NCI Yeast Anticancer Drug Screen. Data for the bub3 strain (AID 167); details: S. cerevisiae bub3 mutant strain, hits give high values
# How it was run: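 Growth of a checkpoint-deficient yeast mutant is measured after compound exposure. Values represent inhibition relative to vehicle.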
# [11] = NCI Yeast Anticancer Drug Screen. Data for the wt2 strain (AID 169);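 note: 0% = growth of vehicle-treated yeast cultures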; details: S. cerevisiae wt2 strain growth inhibition, hits give high values
# How it was run: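 This strain belongs to a panel of yeast strains with defined genetic alterations in DNA damage repair or cell cycle control. Compounds are applied, and growth inhibition is measured against vehicle-treated cultures.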
# [12] = NCI Yeast Anticancer Drug Screen. Data for the mlh1 strain (AID 171);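 note: 0% = growth of vehicle-treated control cultures of the same strain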; details: S. cerevisiae mlh1 strain growth inhibition, hits give high values
# How it was run: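 Growth of the mutant yeast strain after compound exposure, expressed as inhibition relative to vehicle-only controls.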
# [13] = NCI Yeast Anticancer Drug Screen. Data for the sgs1 strain (AID 173);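 note: 0% = growth of vehicle-only control cultures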; details: S. cerevisiae sgs1 mutant, hits give high values
# How it was run: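 Growth of a yeast strain bearing a defined genetic alteration is measured after compound treatment. Inhibition is expressed relative to vehicle-only controls.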
# [14] = NCI Yeast Anticancer Drug Screen. Data for the mlh1 rad18 strain (AID 175); details: S. cerevisiae mlh1 rad18 strain growth inhibition, hits give high values
# How it was run: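 Read-out is yeast growth inhibition, calculated against vehicle-only controls. The compound was applied to a strain engineered with DNA damage repair alterations.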
# [15] = NCI Yeast Anticancer Drug Screen. Data for the rad18 strain (AID 177); details: S. cerevisiae rad18 mutant growth inhibition, hits give high values
# How it was run: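 Growth of the mutant yeast strain after compound exposure, normalised to vehicle-only cultures.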
# [16] = at 5.0 µM (retest, dose inferred, filed as 0.5)
# [17] = at 50.0 µM (retest, dose inferred, filed as 5.0)
compound,measurement,setting,value
CCC(C)C(=O)OCC(=O)c1ccc(-c2ccccc2)cc1 (stereo unspecified),growth inhibition,[1]; at 1.2 µM,-1%
same,growth inhibition,[1]; at 3.7 µM,-2%
same,growth inhibition,[1]; at 11.0 µM,-2%
same,growth inhibition,[1]; at 33.0 µM,-5%
same,growth inhibition,[1]; at 100.0 µM,-7%
same,growth inhibition,[2]; at 1.2 µM,1%
same,growth inhibition,[2]; at 3.7 µM,3%
same,growth inhibition,[2]; at 11.0 µM,8%
same,growth inhibition,[2]; at 33.0 µM,10%
same,growth inhibition,[2]; at 100.0 µM,9%
same,growth inhibition,[3]; at 1.2 µM,0%
same,growth inhibition,[3]; at 3.7 µM,-1%
same,growth inhibition,[3]; at 11.0 µM,1%
same,growth inhibition,[3]; at 33.0 µM,-4%
same,growth inhibition,[3]; at 100.0 µM,-35%
same,growth inhibition,[4]; at 1.2 µM,0%
same,growth inhibition,[4]; at 3.7 µM,0%
same,growth inhibition,[4]; [16],13%
same,growth inhibition,[4]; at 11.0 µM,0%
same,growth inhibition,[4]; at 33.0 µM,1%
same,growth inhibition,[4]; [17],-8%
same,growth inhibition,[4]; at 50.0 µM,-8.9%
same,growth inhibition,[4]; at 100.0 µM,-2%
same,growth inhibition,[5]; at 1.2 µM,-3%
same,growth inhibition,[5]; at 3.7 µM,-2%
same,growth inhibition,[5]; [16],-3%
same,growth inhibition,[5]; at 11.0 µM,-2%
same,growth inhibition,[5]; at 33.0 µM,-4%
same,growth inhibition,[5]; [17],0%
same,growth inhibition,[5]; at 50.0 µM,2.3%
same,growth inhibition,[5]; at 100.0 µM,-6%
same,growth inhibition,[6]; at 1.2 µM,-1%
same,growth inhibition,[6]; at 3.7 µM,1%
same,growth inhibition,[6]; at 11.0 µM,5%
same,growth inhibition,[6]; at 33.0 µM,5%
same,growth inhibition,[6]; at 100.0 µM,4%
same,growth inhibition,[7]; [16],6%
same,growth inhibition,[7]; [17],-1%
same,growth inhibition,[7]; at 50.0 µM,-3.05%
same,growth inhibition,[8]; at 1.2 µM,3%
same,growth inhibition,[8]; at 3.7 µM,3%
same,growth inhibition,[8]; at 11.0 µM,1%
same,growth inhibition,[8]; at 33.0 µM,-6%
same,growth inhibition,[8]; at 100.0 µM,-7%
same,growth inhibition,[9]; [16],-5%
same,growth inhibition,[9]; [17],-8%
same,growth inhibition,[9]; at 50.0 µM,2.3%
same,growth inhibition,[10]; at 1.2 µM,25%
same,growth inhibition,[10]; at 3.7 µM,35%
same,growth inhibition,[10]; [16],54%
same,growth inhibition,[10]; at 11.0 µM,51%
same,growth inhibition,[10]; at 33.0 µM,68%
same,growth inhibition,[10]; [17],74% (active)
same,growth inhibition,[10]; at 50.0 µM,87.2% (active)
same,growth inhibition,[10]; at 100.0 µM,75% (active)
same,growth inhibition,[11]; at 1.2 µM,-1%
same,growth inhibition,[11]; at 3.7 µM,-2%
same,growth inhibition,[11]; at 11.0 µM,-1%
same,growth inhibition,[11]; at 33.0 µM,-5%
same,growth inhibition,[11]; at 100.0 µM,-6%
same,growth inhibition,[12]; at 1.2 µM,0%
same,growth inhibition,[12]; at 3.7 µM,0%
same,growth inhibition,[12]; at 11.0 µM,-4%
same,growth inhibition,[12]; at 33.0 µM,-73%
same,growth inhibition,[12]; at 100.0 µM,-6%
same,growth inhibition,[13]; at 1.2 µM,-1%
same,growth inhibition,[13]; at 3.7 µM,-1%
same,growth inhibition,[13]; at 11.0 µM,-1%
same,growth inhibition,[13]; at 33.0 µM,-3%
same,growth inhibition,[13]; at 100.0 µM,-4%
same,growth inhibition,[14]; [16],-4%
same,growth inhibition,[14]; [17],5%
same,growth inhibition,[14]; at 50.0 µM,-2.1%
same,growth inhibition,[15]; at 1.2 µM,-1%
same,growth inhibition,[15]; at 3.7 µM,2%
same,growth inhibition,[15]; at 11.0 µM,1%
same,growth inhibition,[15]; at 33.0 µM,-1%
same,growth inhibition,[15]; at 100.0 µM,-5%
O=C(CSS(=O)(=O)O)c1ccccc1,growth inhibition,[1]; at 1.2 µM,0%
same,growth inhibition,[1]; at 3.7 µM,5%
same,growth inhibition,[1]; at 11.0 µM,2%
same,growth inhibition,[1]; at 33.0 µM,5%
same,growth inhibition,[1]; at 100.0 µM,12%
same,growth inhibition,[2]; at 1.2 µM,-4%
same,growth inhibition,[2]; at 3.7 µM,-9%
same,growth inhibition,[2]; at 11.0 µM,11%
same,growth inhibition,[2]; at 33.0 µM,67%
same,growth inhibition,[2]; at 100.0 µM,91% (active)
same,growth inhibition,[3]; at 1.2 µM,-1%
same,growth inhibition,[3]; at 3.7 µM,-3%
same,growth inhibition,[3]; at 11.0 µM,-1%
same,growth inhibition,[3]; at 33.0 µM,2%
same,growth inhibition,[3]; at 100.0 µM,7%
same,growth inhibition,[4]; at 1.2 µM,-1%
same,growth inhibition,[4]; at 3.7 µM,-1%
same,growth inhibition,[4]; [16],6%
same,growth inhibition,[4]; at 11.0 µM,2%
same,growth inhibition,[4]; at 33.0 µM,2%
same,growth inhibition,[4]; [17],54%
same,growth inhibition,[4]; at 50.0 µM,10.8%
same,growth inhibition,[4]; at 100.0 µM,16%
same,growth inhibition,[5]; at 1.2 µM,-4%
same,growth inhibition,[5]; at 3.7 µM,-5%
same,growth inhibition,[5]; [16],-15%
same,growth inhibition,[5]; at 11.0 µM,0%
same,growth inhibition,[5]; at 33.0 µM,9%
same,growth inhibition,[5]; [17],-6%
same,growth inhibition,[5]; at 50.0 µM,19.9%
same,growth inhibition,[5]; at 100.0 µM,24%
same,growth inhibition,[6]; at 1.2 µM,2%
same,growth inhibition,[6]; at 3.7 µM,3%
same,growth inhibition,[6]; at 11.0 µM,5%
same,growth inhibition,[6]; at 33.0 µM,9%
same,growth inhibition,[6]; at 100.0 µM,19%
same,growth inhibition,[7]; [16],-9%
same,growth inhibition,[7]; [17],69%
same,growth inhibition,[7]; at 50.0 µM,35.3%
same,growth inhibition,[8]; at 1.2 µM,-5%
same,growth inhibition,[8]; at 3.7 µM,-14%
same,growth inhibition,[8]; at 11.0 µM,-11%
same,growth inhibition,[8]; at 33.0 µM,2%
same,growth inhibition,[8]; at 100.0 µM,28%
same,growth inhibition,[9]; [16],6%
same,growth inhibition,[9]; [17],15%
same,growth inhibition,[9]; at 50.0 µM,18.2%
same,growth inhibition,[10]; at 1.2 µM,0%
same,growth inhibition,[10]; at 3.7 µM,-5%
same,growth inhibition,[10]; [16],-17%
same,growth inhibition,[10]; at 11.0 µM,-1%
same,growth inhibition,[10]; at 33.0 µM,18%
same,growth inhibition,[10]; [17],76% (active)
same,growth inhibition,[10]; at 50.0 µM,34.5%
same,growth inhibition,[10]; at 100.0 µM,47%
same,growth inhibition,[11]; at 1.2 µM,-2%
same,growth inhibition,[11]; at 3.7 µM,-1%
same,growth inhibition,[11]; at 11.0 µM,1%
same,growth inhibition,[11]; at 33.0 µM,6%
same,growth inhibition,[11]; at 100.0 µM,15%
same,growth inhibition,[12]; at 1.2 µM,-4%
same,growth inhibition,[12]; at 3.7 µM,1%
same,growth inhibition,[12]; at 11.0 µM,3%
same,growth inhibition,[12]; at 33.0 µM,12%
same,growth inhibition,[12]; at 100.0 µM,24%
same,growth inhibition,[13]; at 1.2 µM,0%
same,growth inhibition,[13]; at 3.7 µM,2%
same,growth inhibition,[13]; at 11.0 µM,13%
same,growth inhibition,[13]; at 33.0 µM,29%
same,growth inhibition,[13]; at 100.0 µM,51%
same,growth inhibition,[14]; [16],31%
same,growth inhibition,[14]; [17],89% (active)
same,growth inhibition,[14]; at 50.0 µM,35%
same,growth inhibition,[15]; at 1.2 µM,5%
same,growth inhibition,[15]; at 3.7 µM,20%
same,growth inhibition,[15]; at 11.0 µM,62%
same,growth inhibition,[15]; at 33.0 µM,84% (active)
same,growth inhibition,[15]; at 100.0 µM,89% (active)
